According to PMC12136788:
Substitutions are numbered along the chain they refer to. In all, about 24,000 sequences were measured (“enrichment r”: median about 0.99, highest 2% from about 3.7 on). Only a sample is shown.

T1: UNK ZnF1-3 (human, UniProt Q9C0B0 31-174)
T1 sequence: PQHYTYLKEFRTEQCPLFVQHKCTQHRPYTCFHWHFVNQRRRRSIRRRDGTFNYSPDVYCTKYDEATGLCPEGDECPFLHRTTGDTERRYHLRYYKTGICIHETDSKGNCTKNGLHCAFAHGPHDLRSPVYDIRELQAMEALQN

B1: 120770645_120770765_141_5pUTR_ENSMUSG00000043207_ENSMUST00000058754|mouse|control|control (ssRNA)
RNA: GGGAGUUCUACAGUCCGACGAUCCUCAGCGACACGCGUCCCUCGGAGAGUGCCAGCGGUGUCACAACAAUACGGGUCCCUUCCGAGGGCUUCUUCAGACGCCCAUUCCCUCAGCUUUGCCAGAAGUGUCACAAAGACACGAUUCAACAGAGGAUUGAGCAUCA
B2: chr7:118215947:118215948:-_ENSMUSG00000005610_ENSMUST00000162415|mus_mus|FALSE|FALSE (ssRNA)
RNA: GGGAGUUCUACAGUCCGACGAUCGGUCCUUGCAAUAGACUGCCUCUGCUUGAGAACUUAGGAUGUAAUUAUUGCAUGCUGCUAAUAUUCUAUCUAAACAUUAAGGAUACUCCUAAAGUAUUUGAUGGUAGACUAUGAUUAAGACAACAGAGGAUUGAGCAUCA
B3: 78432385_78432637_487_CDS_ENSG00000162613_ENST00000370768|human|control|control (ssRNA)
RNA: GGGAGUUCUACAGUCCGACGAUCUUCAGGUGUUCCAGUUAACAUACAGGACCUUUCUGGAAGGCCACCACUGUCAGGAGCUAUCUGUAUUUUGCAUCCAGAUUCCUGUUGUAUGCGUGAGAUCUGUUCACCUCCUCUGCCAAUCAACAGAGGAUUGAGCAUCA
B4: chr8:35203877:35203878:-_ENSMUSG00000031513_ENSMUST00000033910|mus_hu|FALSE|FALSE (ssRNA)
RNA: GGGAGUUCUACAGUCCGACGAUCGGAAGGGCACAUCCAAGCAUCAAAAACAUCAGUCCGAUUGCUCCUCCAAAGGACAAACUAAUCAAAGCUUUGAUGCCUGCCAUGGCGGUGACGUCGCUCCUGGCUCCACGACCCGAGGCGCAACAGAGGAUUGAGCAUCA
B5: chr2:48026839:48026840:+_ENSG00000116062_ENST00000540021|hu_hu|hu_hu_hu_mus_False|38_108 (ssRNA)
RNA: GGGAGUUCUACAGUCCGACGAUCAUAGUGUGCCACUAGCGUCCUAAAUCUGGAACAGUGGCGGUCAUCCGAAAACUGGCCGAUGAAAAACUUGCCCAGUGAAGUAUCCACAAAGCAAACACCAUACACACGAGUGUGACCAGACAACAGAGGAUUGAGCAUCA
B6: chr16:46990815:46990816:-_ENSG00000069345_ENST00000563158|hu_hu|motif|central (ssRNA)
RNA: GGGAGUUCUACAGUCCGACGAUCUCAAAAUGAAGAUGUAAAGCUUUGUGGUUAGUUUAAAUUAUACACUCUGUAGAUACGGUACCAAUUUUAAAAGUUAUACAUAGACCAACAGAUGUCCCUCAGUUCAUCUGGAUUGAUAAGCAACAGAGGAUUGAGCAUCA
B7: chr1:220276048:220276049:+_ENSG00000067704_ENST00000302637|hu_hu|hu_hu_hu_mus_True|8_78 (ssRNA)
RNA: GGGAGUUCUACAGUCCGACGAUCGCAAAUUGCCUGGUUGGCGGGAAUUGUCCAAGGUUGUGUGGUCCAAACUAAAACGCUAACAGGGGAUGAGGCAUCUGUAAGAGACUCCAACUUCGGAGGAGGUUUUAAGAGAGGGAAUCUCAACAGAGGAUUGAGCAUCA
B8: chr9:62645482:62645483:-_ENSMUSG00000032244_ENSMUST00000034775|mus_hu|FALSE|FALSE (ssRNA)
RNA: GGGAGUUCUACAGUCCGACGAUCUACUGUGGUAUGGUUCACGUUGGCUCCAUGGCUGACUAGAAGUUUAACAACUUCAAAAUGUCCUGCUCCAGCUGCACACCAAAGAGCAGUGGCACCAUCAAUGACAUACCCGUCGAAGCGCAACAGAGGAUUGAGCAUCA
B9: chr2:232319755:232319756:-_ENSG00000115053_ENST00000322723|hu_hu|motif|central (ssRNA)
RNA: GGGAGUUCUACAGUCCGACGAUCAAAAGUUUAUAUGAAUAUCCAGUCAAAACCAACACGGUAUUGCCCUUGAAAUGUUAACGGGACGGAUUUCCAAGGAGACCACAGGACUGUAUACUGUCUUGGAAUGUCCUCAGAAGGCUCCAACAGAGGAUUGAGCAUCA
B10: 69235085_69235205_3312_3pUTR_ENSG00000135679_ENST00000462284|human|control|control (ssRNA)
RNA: GGGAGUUCUACAGUCCGACGAUCGGCUGGAGAAUAAGUACAUUUUUACAGCCGGGUGUGGUGGCUAACGCCUGUAAUCCUACUUAGCACUUUGCGAGGCCAAGACAGGAGGAUCUCUUGAGCCCAGGAGUUCGAGACCAGCCUCAACAGAGGAUUGAGCAUCA
B11: chr11:79222206:79222207:+_ENSMUSG00000020716_ENSMUST00000071325|mus_hu|FALSE|FALSE (ssRNA)
RNA: GGGAGUUCUACAGUCCGACGAUCUUUUGUAAAUUCAUCUGGAUAAUUUUCUACCCAGUUCCAAAAUGCCUUUUCCAGGCUAUUUAUAACUGCUAACUGCGCAACCUUCUUUAGGGCUUUAAAUUUAAAUGCUGUUUCCUUCAGCAACAGAGGAUUGAGCAUCA
B12: 62954625_62958383_5419_CDS_ENSG00000116641_ENST00000251157|human|control|control (ssRNA)
RNA: GGGAGUUCUACAGUCCGACGAUCUGCUUCUUGAAGUUUACCAUGAAUUGUGGAUAGUUUCUUUGCAUCCCGAUUAGCUUCAUGAAUAGGAAUAAGUACUUUGUAAACUUCAUUAACUGCUUCAUACAUGCCAGCCAUAGAGAACAACAGAGGAUUGAGCAUCA
B13: chr9:53391639:53391640:-_ENSMUSG00000032047_ENSMUST00000034547|mus_hu|motif|central (ssRNA)
RNA: GGGAGUUCUACAGUCCGACGAUCCACUUUUUGGGGAUCAAUCUCCAACAUUUUAAUGUUUGCUAGUACAACCAGACGGAAGGCUUCAUUUACUUCCCACAUUGCAAUAUCUUCUUUUUUCAAUCCCACAUCUUUAAGAACCAUCAACAGAGGAUUGAGCAUCA
B14: chr4:76721835:76721836:+_ENSG00000138768_ENST00000264904|hu_mus|hu_hu_hu_mus_True|48_48 (ssRNA)
RNA: GGGAGUUCUACAGUCCGACGAUCGUUUGGCUGGGGUUUCUGAGACGCUCUGGAAUAUAACUCAUGUUUGCUAAUAAAUCCUAGUUUUCUAUGAAAUUUCUCUUUGCCAAUCCUCUUCUCUAUUAGUUGCUUUAGUUUCUCUUUCAACAGAGGAUUGAGCAUCA
B15: chr9:66219764:66219765:+_ENSMUSG00000038664_ENSMUST00000042824|mus_mus|motif|central (ssRNA)
RNA: GGGAGUUCUACAGUCCGACGAUCUUCAAAAUCAGGCAACUGUGGUCCUUUGAGGCAUAAAACCUGUUGAGGCAAAGGUACGGCUUCCUUAUUGCUGAUCAGUUUAGAAUACAAAACGGUAACUCCCUCUCUUGUAGCAAUAGACAACAGAGGAUUGAGCAUCA
B16: chr7:44244176:44244177:+_ENSG00000106636_ENST00000223369|hu_mus|hu_hu_hu_mus_False|38_108 (ssRNA)
RNA: GGGAGUUCUACAGUCCGACGAUCACUAUCAUUCCGGACGUAGACAUGGCAAAGAUACUCUUGUUCUUUGACAGAAGCUCUGCUGCCUUUCCCCGAGCGCUCCACAAUCAGUUGACUUGUAAAGGUCAUGAAUUCCUGCACACUCAACAGAGGAUUGAGCAUCA
B17: 109692034_109692919_6190_CDS_ENSG00000148143_ENST00000277225|human|control|control (ssRNA)
RNA: GGGAGUUCUACAGUCCGACGAUCGAGGUGAUUGCAGAUGGCUCGGAGCGUUGGGUGCACUUCCACACAGAAUUUACAUUUGUAGCCCACCACUUUCCUCUCCUUGAUCUUUGGCACCUCUUCUAAGUGACCAAAAGGCCUCUCCAACAGAGGAUUGAGCAUCA
B18: chr1:220276048:220276049:+_ENSG00000067704_ENST00000302637|hu_hu|hu_hu_hu_mus_True|38_88 (ssRNA)
RNA: B7 RNA with U48C, U57C, U60G, G100A, U127C, U129C, A131G, A135G
B19: chr1:115282363:115282364:-_ENSG00000009307_ENST00000339438|perfect_dup|motif|central (ssRNA)
RNA: GGGAGUUCUACAGUCCGACGAUCAUCAUCUCCUACUUUUAAGUCUUGCAGGUUGCCAUUAUACUGUGAACAGUGGAAGAAAAGUCGGGCUUGACGUUCUGAACACUGAAUAAAUCCGUAAGAGGUUAACAGUUUUUCAAUAACCAACAGAGGAUUGAGCAUCA
B20: chr18:35748043:35748044:+_ENSMUSG00000037236_ENSMUST00000166793|perfect_dup|FALSE|FALSE (ssRNA)
RNA: GGGAGUUCUACAGUCCGACGAUCUGUAUAAAAGAGUGAACACAGCUUACAGUAAAACCCUGUUUUAGGUAUCACAUAGUCUAUACCAACAGGAACAUUAGGCUGAUAUGGUCCGAUUCUAUACUCAUCGGGAAUUGUAUAAUCCAACAGAGGAUUGAGCAUCA
B21: chr2:179515052:179515053:+_ENSMUSG00000000305_ENSMUST00000000314|mus_hu|mus_mus_mus_hu_False|28_58 (ssRNA)
RNA: GGGAGUUCUACAGUCCGACGAUCGCUGUCCCAUGCAGUCACCGUGAACGCCACCUGCUCGGAGGGGACCUGCAGCUCCCUAGUGGCGAAGACUGUCCCAUCUGCCCCGACUUUGAAGUCCAUGCUGUUGGUCUCAUAUUGUGUCAACAGAGGAUUGAGCAUCA
B22: chr7:135612270:135612271:-_ENSG00000105887_ENST00000393085|hu_mus|hu_hu_hu_mus_False|8_8 (ssRNA)
RNA: GGGAGUUCUACAGUCCGACGAUCGUUUUUUUCUGAGAUGUUAAAUAGUACUUCAGUGGAAAACAAAACUUAACCUUUUAUUAAUGCGUGUUGUACCAAAAGCAGACAUUUUAGCUUCAUUUAUUCACUCAAAAUAUCAUUAAGCAACAGAGGAUUGAGCAUCA

Biological target: T1, UNK ZnF1-3
Test: nsRBNS (natural sequence RNA bind-n-seq); RBNS binding buffer (assumed for nsRBNS): 25 mM Tris pH 7.5, 150 mM KCl, 3 mM MgCl2, 0.01% Triton X-100, 500 ug/ml BSA, 20 U/ml SUPERase-In, 4 C; UNK is unkempt and MSI1 is Musashi-1; names of the RNAs are library labels; protein concentration not given here; high values mean tight binding

For B1, which binding signal is on record?
The binding signal was 0.703 enrichment R.

Which binding signal does the source give for B2 here?
Its binding signal is 1.31 enrichment R.

Which binding signal does the source give for B3 here?
The binding signal was 0.709 enrichment R.

How did the binding signal turn out when B4 was run?
The binding signal was 2.82 enrichment R.

B5 was tested. Which binding signal did it give?
The binding signal was 1.07 enrichment R.

With B6 as the binder, how does the binding signal read?
Its binding signal is 0.61 enrichment R.

Which binding signal does the source give for B7 here?
The binding signal was 1.91 enrichment R.

Which binding signal does the source give for B8 here?
Its binding signal is 0.893 enrichment R.

With B9 as the binder, how does the binding signal read?
Its binding signal is 0.847 enrichment R.

With B10 as the binder, how does the binding signal read?
The binding signal was 1.12 enrichment R.

For B11, which binding signal is on record?
Its binding signal is 0.853 enrichment R.

Which binding signal does the source give for B12 here?
Its binding signal is 1.01 enrichment R.

For B13, which binding signal is on record?
Its binding signal is 1.03 enrichment R.

Which binding signal does the source give for B14 here?
Its binding signal is 0.57 enrichment R.

With B15 as the binder, how does the binding signal read?
The binding signal was 0.879 enrichment R.

How did the binding signal turn out when B16 was run?
Its binding signal is 0.779 enrichment R.

With B17 as the binder, how does the binding signal read?
The binding signal was 0.805 enrichment R.

B18 was tested. Which binding signal did it give?
Its binding signal is 1.67 enrichment R.

For B19, which binding signal is on record?
Its binding signal is 1.55 enrichment R.

B20 was tested. Which binding signal did it give?
The binding signal was 0.418 enrichment R.

With B21 as the binder, how does the binding signal read?
The binding signal was 0.737 enrichment R.

With B22 as the binder, how does the binding signal read?
The binding signal was 0.523 enrichment R.
